Test systems include CAMK1B; CAMK1D; CAMK1G; CAMK1; CAMK2A; CAMK2B; CAMK2D; CAMK2G; CAMK4; CAMKK1; CAMKK2; CASK; CDC2L2; CDK2; CDK3; CDK4-cyclinD1; CDK4-cyclinD3.
Settings in all cases: concentration: 1 μM, replicates: in singlicate; n = 1
The next assay deals with T1, CDC2L1.
T1 construct: gene CDK11B

Another assay relates to T2, CDC2L5.
T2 construct: gene CDK13

In the next assay the test system is T3, CDK11.
T3 construct: gene CDK19
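Further: KINOMEscan kinase panel screen.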

With `Cc1ccc(NC(=O)Nc2cccc(Cl)c2)cc1-c1ccc(C(=O)Nc2ccncc2)cc1` [GSK1398468], the “%Inh” value was 28% in the assay on CAMK1B; 13% in the assay on CAMK1D; 0% with CAMK1G; 7% in the assay on CAMK1; 0% with CAMK2A; 0% in the assay on CAMK2B. Further, the “%Inh” value is on record as 7% in the assay on CAMK2D; 27% with CAMK2G; 0% in the assay with CAMK4; 0% with CAMKK1; 25% in the assay with CAMKK2; 5% with CASK. Further, the “%Inh” value amounted to 0% in the assay on CDC2L1; 22% in the assay on CDC2L2; 0% with CDC2L5; 14% in the assay on CDK11; 33% in the assay on CDK2; 6% with CDK3. Further, the entries for the “%Inh” value in the assay on CDK4-cyclinD1 and in the assay on CDK4-cyclinD3 were 0% and 11%, respectively.
`COc1ccc2nc(-c3cccc(C)n3)nc(Nc3ccncc3)c2c1` [GSK204919]: the “%Inh” value in the assay on CAMK1B was determined as 0%; with CAMK1D it was 2%; in the assay on CAMK1G, 0%; with CAMK1, 5%; with CAMK2A, 0%; in the assay on CAMK2B it was 0%. Further, the “%Inh” value turned out to be 0% with CAMK2D; 3% in the assay on CAMK2G; 0% in the assay on CAMK4; 0% with CAMKK1; 0% in the assay with CAMKK2; 23% with CASK. Moreover, the “%Inh” value with CDC2L1, with CDC2L2, in the assay on CDC2L5, in the assay with CDK11, in the assay with CDK2 and in the assay with CDK3 was 0% in each case. In addition, the “%Inh” value with CDK4-cyclinD1 and in the assay with CDK4-cyclinD3 was 0% throughout.
For the molecule `CC(=O)Nc1nc2cnc(Nc3cc(NC(=O)c4cccc(CCC#N)c4)ccc3C)nc2s1`, the “%Inh” value in the assay on CAMK1B was found to be 0%; in the assay with CAMK1D, 30%; in the assay with CAMK1G it was 0%; in the assay with CAMK1, 25%; in the assay with CAMK2A, 20%; with CAMK2B, 0%. Moreover, the “%Inh” value in the assay with CAMK2D worked out at 0%; in the assay on CAMK2G, 0%; in the assay with CAMK4 it was 15%; in the assay on CAMKK1, 0%; with CAMKK2, 0%; in the assay with CASK, 10%. Besides, the “%Inh” value was 6% with CDC2L1; 9% in the assay on CDC2L2; 36% in the assay on CDC2L5; 2% with CDK11; 3% in the assay with CDK2; 0% in the assay with CDK3. Also, the “%Inh” value in the assay on CDK4-cyclinD1 and with CDK4-cyclinD3 was 0% throughout.
In the case of `COC(=O)c1c(-c2ccccc2)c2cc(C(=O)O)ccc2c(=O)n1Cc1ccccc1`, the “%Inh” value in the assay on CAMK1B is on record as 0%; in the assay on CAMK1D it was 1%; in the assay on CAMK1G it was 6%; with CAMK1, 1%; with CAMK2A, 0%; in the assay with CAMK2B, 0%. In addition, the “%Inh” value in the assay with CAMK2D came to 5%; with CAMK2G it was 0%; with CAMK4 it was 18%; in the assay with CAMKK1, 0%; in the assay on CAMKK2, 0%; in the assay on CASK, 18%. The “%Inh” value in the assay with CDC2L1 is recorded as 0%; in the assay with CDC2L2, 3%; in the assay on CDC2L5, 40%; in the assay on CDK11 it was 0%; with CDK2, 0%; with CDK3 it was 0%. For the same molecule, the “%Inh” value with CDK4-cyclinD1 and in the assay on CDK4-cyclinD3 was 0% each time.
Regarding `COc1cccc(-c2cc(-c3c[nH]nc3-c3ccccn3)ccn2)c1` [GW680338], the “%Inh” value in the assay with CAMK1B amounted to 22%; in the assay with CAMK1D, 14%; in the assay with CAMK1G it was 0%; with CAMK1, 0%; with CAMK2A, 0%; in the assay with CAMK2B, 0%. Further, the “%Inh” value stood at 16% in the assay with CAMK2D; 15% in the assay with CAMK2G; 0% with CAMK4; 0% with CAMKK1; 9% in the assay with CAMKK2; 18% in the assay on CASK. In addition, the “%Inh” value in the assay with CDC2L1 was 0%; in the assay on CDC2L2, 9%; with CDC2L5, 0%; in the assay on CDK11, 10%; in the assay with CDK2 it was 0%; in the assay on CDK3, 6%. The “%Inh” value was found to be 58% with CDK4-cyclinD1 and 0% in the assay on CDK4-cyclinD3.
As to `CCn1c(-c2cccnc2O)nc2cnccc21` [SB-736715], the “%Inh” value in the assay with CAMK1B was 30%; in the assay on CAMK1D, 0%; in the assay on CAMK1G it was 0%; in the assay on CAMK1 it was 0%; in the assay with CAMK2A, 0%; in the assay on CAMK2B, 0%. In addition, the “%Inh” value stood at 0% in the assay with CAMK2D; 0% in the assay with CAMK2G; 0% in the assay with CAMK4; 2% in the assay with CAMKK1; 0% in the assay with CAMKK2; 0% in the assay with CASK. Besides, the “%Inh” value was 0% in the assay on CDC2L1; 0% in the assay with CDC2L2; 0% in the assay with CDC2L5; 21% in the assay with CDK11; 0% in the assay with CDK2; 0% with CDK3. Also, the “%Inh” value is 7% in the assay with CDK4-cyclinD1 and 0% with CDK4-cyclinD3.
For `COc1ccc(C2=C(Nc3cccc(C(=O)O)c3)C(=O)NC2=O)cc1` [SB-390765], the “%Inh” value turned out to be 44% in the assay with CAMK1B; 18% in the assay on CAMK1D; 0% in the assay with CAMK1G; 23% in the assay with CAMK1; 5% in the assay on CAMK2A; 0% with CAMK2B. Moreover, the “%Inh” value in the assay on CAMK2D came out at 16%; in the assay with CAMK2G, 26%; in the assay with CAMK4, 0%; in the assay on CAMKK1, 0%; in the assay with CAMKK2, 7%; in the assay on CASK it was 15%. In addition, the “%Inh” value in the assay on CDC2L1 is given as 17%; in the assay on CDC2L2, 13%; in the assay on CDC2L5, 8%; in the assay on CDK11 it was 0%; with CDK2, 12%; in the assay with CDK3, 7%. The “%Inh” value in the assay with CDK4-cyclinD1 and in the assay on CDK4-cyclinD3 was 0% throughout.
Take `COc1ccc(Nc2nccc(NCCNC(=O)Nc3ccccc3F)n2)cc1` [GSK1379901]: the “%Inh” value is listed as 35% in the assay with CAMK1B; 3% in the assay with CAMK1D; 69% with CAMK1G; 1% with CAMK1; 0% in the assay on CAMK2A; 0% with CAMK2B. In addition, the “%Inh” value in the assay on CAMK2D is 51%; in the assay with CAMK2G, 13%; in the assay on CAMK4, 0%; in the assay with CAMKK1, 0%; with CAMKK2 it was 0%; with CASK it was 9%. In addition, the “%Inh” value with CDC2L1 was 5%; in the assay with CDC2L2 it was 20%; in the assay on CDC2L5, 0%; in the assay with CDK11, 12%; with CDK2, 0%; in the assay on CDK3, 16%. The “%Inh” value is 0% in the assay on CDK4-cyclinD1 and 9% in the assay on CDK4-cyclinD3.
As for `Cl.NC(=O)c1cccc(Nc2nccc(Nc3ccc(Oc4cccc(Cl)c4)c(Cl)c3)n2)c1` [GW659008], the “%Inh” value came to 0% in the assay on CAMK1B; 17% in the assay on CAMK1D; 9% with CAMK1G; 25% with CAMK1; 0% in the assay on CAMK2A; 0% in the assay on CAMK2B. The “%Inh” value in the assay on CAMK2D turned out to be 5%; in the assay with CAMK2G it was 16%; in the assay with CAMK4, 0%; with CAMKK1, 0%; in the assay on CAMKK2, 0%; with CASK, 7%. In addition, the “%Inh” value with CDC2L1 is 0%; with CDC2L2 it was 13%; in the assay on CDC2L5, 0%; in the assay on CDK11, 8%; in the assay on CDK2, 0%; in the assay on CDK3, 24%. The “%Inh” value in the assay with CDK4-cyclinD1 and with CDK4-cyclinD3 was 0% each time.
On to `CC(C)(C)c1ccc(C(=O)Nc2cn3cc(Cl)ccc3n2)cc1`, for which the “%Inh” value in the assay with CAMK1B is given as 0%; in the assay on CAMK1D it was 0%; in the assay on CAMK1G, 0%; in the assay with CAMK1, 0%; with CAMK2A, 3%; with CAMK2B, 0%. Further, the “%Inh” value in the assay with CAMK2D stood at 3%; with CAMK2G, 11%; with CAMK4, 6%; in the assay on CAMKK1, 95.8%; in the assay with CAMKK2 it was 14%; in the assay on CASK, 18%. In addition, the “%Inh” value stood at 0% in the assay with CDC2L1; 0% in the assay with CDC2L2; 6% in the assay on CDC2L5; 16% with CDK11; 0% with CDK2; 0% with CDK3. Also, the “%Inh” value stood at 11% in the assay with CDK4-cyclinD1 and 0% in the assay with CDK4-cyclinD3.

For the origin of these results see publication PMC5540273 (PLoS ONE, 2017).
